From the supplement of paper PMC10849652
Targets with a hit are over-represented here; the source holds about 7,900 in all. About 0.6% of all pairs of compound and target were hits.

How the values were obtained:
Assay in all cases: log2 fold change, soluble protein after heating vs DMSO (PISA); higher = thermal stabilisation; K562 cells, 10 uM, 30 min; active = over 0.2 and 3.5 SD of the protein, either way, in both replicates (recomputed)
[1] = compound: CC[C@@H]1C(=O)N(C)c2cnc(Nc3ccc(C(=O)NC4CCN(C)CC4)cc3OC)nc2N1C1CCCC1
Outline: (§1)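 Thermal stability values are relative to control samples and come from duplicates. They are expressed as log2 fold changes. For measurement, K562 cells (2×10^6 cells/mL) received 10 μM compound for 30 min, and aliquots were heated for 3 min over 48°C-58°C, pooled, and extracted at 4°C in PBS with 0.5% NP-40. Soluble protein, the supernatant after 21,000xg for 90 min, was quantified by TMTpro 16plex LC-MS/MS with equalised channel sums.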

[2] = compound: CC[C@@H]1C(=O)N(C)c2cnc(Nc3ccc(C(=O)N[C@H]4CC[C@H](N5CCN(CC6CC6)CC5)CC4)cc3OC)nc2N1C(C)C [volasertib]
Outline: as §1

[3] = compound: CC[C@H](C)N1C=C(C2=C(C=C(C=C21)C3=CN=C(C=C3)N4CCNCC4)C(=O)NCC5=C(C=C(NC5=O)C)C)C
Outline: as §1

[4] = compound: CC[C@H](C)[C@@H](C(=O)N[C@@H]([C@@H](C)O)C(=O)N[C@@H](CC(C)C)C(=O)[C@]1(CO1)C)NC(=O)[C@H]([C@@H](C)CC)N(C)C(=O)C [epoxomicin]
Outline: as §1

[5] = compound: CCn1c(C(=O)N(C2CC2)C2CC2)cc2c3c(ncn3C)c(Nc3cc(C)n(C)n3)nc21
Outline: as §1

[6] = compound: CCn1cc(-c2ccnc3[nH]c(-c4cccc(CN(C)C)c4)cc23)c(-c2ccc(NC(=O)N(C)C)cc2)n1
Outline: as §1

[7] = compound: CN(C)CC(=O)Nc1ccc2[nH]c(=O)c3ccccc3c2c1
Outline: as §1

[8] = compound: CN(CCOC1=CC=C(C=C1)C[C@H]2C(=O)NC(=O)S2)C3=CC=CC=N3 (racemic) [rosiglitazone]
Outline: as §1

[9] = compound: CN1C2=C(C3=C1C(=O)N(N=C3)CC4=CC(=CC=C4)N)SC(=C2)S(=O)C
Outline: as §1

[10] = compound: CN1CCC(CNc2ccc3ncc(-c4cccc(OC(F)(F)F)c4)n3n2)CC1
Outline: as §1

[11] = compound: CN1CCN(CCOc2cc(OC3CCOCC3)c3c(Nc4c(Cl)ccc5c4OCO5)ncnc3c2)CC1 [saracatinib]
Outline: as §1

[12] = compound: CN1CCN(c2nc(C3=C(c4c[nH]c5ccccc45)C(=O)NC3=O)c3ccccc3n2)CC1 [sotrastaurin]
Outline: as §1

[13] = compound: CN1CC[C@H](c2c(O)cc(O)c3c(=O)cc(-c4ccccc4Cl)oc23)[C@H](O)C1 [alvocidib]
Outline: as §1

[14] = compound: CN1CCc2c(c3ccccc3n2Cc2ccc(C(=O)NO)cc2)C1 [Tubastatin A]
Outline: as §1

[15] = compound: CNC(=O)C1=CC=CC=C1NC2=NC(=NC=C2Cl)NC3=C(C=C(C=C3)N4CCOCC4)OC
Outline: as §1

[16] = compound: CNC(=O)c1ccc(Nc2ncc(C(F)(F)F)c(NCc3nccnc3N(C)S(C)(=O)=O)n2)cc1 [defactinib]
Outline: as §1

[17] = compound: CNCc1ccc(-c2[nH]c3cc(F)cc4c3c2CCNC4=O)cc1 [rucaparib]
Outline: as §1

[18] = compound: CNc1nc(-c2ccc3c(N)n[nH]c3c2)cc(N2C[C@@H](C(=O)NC3CCCCC3)CC[C@H]2C)n1
Outline: as §1

[19] = compound: COC(=O)N[C@@H](C)CNc1nccc(-c2cn(C(C)C)nc2-c2cc(Cl)cc(NS(C)(=O)=O)c2F)n1 [encorafenib]
Outline: as §1

[20] = compound: COC(=O)[C@H](CCSC)NC(=O)C1=C(C=C(C=C1)NC[C@H](CS)N)C2=CC=CC=C2
Outline: as §1

Measured: log2 fold change

MRPL34 (UniProt Q9BQ48)
inactive: [1] 0.061 | [2] 0.029 | [3] -0.007 | [4] -0.042 | [5] -0.042 | [6] 0.109 | [7] -0.065 | [8] -0.028 | [9] 0.232 | [10] 0.048 | [11] -0.09 | [12] 0 | [13] 0.117 | [14] 0.119 | [15] 0.086 | [16] 0.138 | [17] 0.101 | [18] 0.169 | [19] 0.055 | [20] 0.035

NME1 isoform 2 (UniProt P15531)
UniProt P15531, sequence (P15531 whole entry, looked up): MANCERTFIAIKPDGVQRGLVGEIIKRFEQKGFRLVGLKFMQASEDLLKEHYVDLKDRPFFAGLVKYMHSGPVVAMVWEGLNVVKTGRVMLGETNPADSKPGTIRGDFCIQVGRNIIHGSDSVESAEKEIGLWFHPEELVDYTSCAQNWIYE
inactive: [1] 0.061 | [2] 0.046 | [3] 0.03 | [4] -0.01 | [5] -0.087 | [6] -0.134 | [7] -0.028 | [8] 0.024 | [9] -0.184 | [10] -0.039 | [11] -0.156 | [12] 0.049 | [13] -0.103 | [14] -0.024 | [15] -0.087 | [16] -0.01 | [17] 0.035 | [18] 0.069 | [19] -0.032 | [20] 0.041

PAFAH1B2 (UniProt P68402)
UniProt P68402, sequence (P68402 whole entry, looked up): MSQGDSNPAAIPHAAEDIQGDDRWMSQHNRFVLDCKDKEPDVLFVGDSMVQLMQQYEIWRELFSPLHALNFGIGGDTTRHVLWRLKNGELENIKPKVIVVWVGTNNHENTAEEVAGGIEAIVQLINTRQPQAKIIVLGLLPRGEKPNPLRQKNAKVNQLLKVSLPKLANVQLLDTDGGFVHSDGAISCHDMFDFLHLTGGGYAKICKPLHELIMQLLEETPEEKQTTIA
inactive: [1] 0.002 | [2] 0.064 | [3] 0.036 | [4] 0.102 | [5] 0.018 | [6] -0.087 | [7] -0.009 | [8] 0 | [9] -0.037 | [10] -0.016 | [11] -0.016 | [12] 0.097 | [13] 0.031 | [14] -0.058 | [15] -0.029 | [16] 0.022 | [17] 0.037 | [18] 0.078 | [19] -0.006 | [20] -0.026

MRPS31 (UniProt Q92665)
inactive: [1] 0.056 | [2] 0 | [3] 0.036 | [4] -0.015 | [5] -0.036 | [6] 0.014 | [7] -0.054 | [8] -0.018 | [9] 0 | [10] 0.052 | [11] 0.031 | [12] -0.088 | [13] 0.04 | [14] 0.053 | [15] 0.025 | [16] 0.027 | [17] 0.031 | [18] 0.078 | [19] 0.041 | [20] 0.016

NECTIN2 (UniProt Q92692)
UniProt Q92692, sequence (Q92692 whole entry, looked up): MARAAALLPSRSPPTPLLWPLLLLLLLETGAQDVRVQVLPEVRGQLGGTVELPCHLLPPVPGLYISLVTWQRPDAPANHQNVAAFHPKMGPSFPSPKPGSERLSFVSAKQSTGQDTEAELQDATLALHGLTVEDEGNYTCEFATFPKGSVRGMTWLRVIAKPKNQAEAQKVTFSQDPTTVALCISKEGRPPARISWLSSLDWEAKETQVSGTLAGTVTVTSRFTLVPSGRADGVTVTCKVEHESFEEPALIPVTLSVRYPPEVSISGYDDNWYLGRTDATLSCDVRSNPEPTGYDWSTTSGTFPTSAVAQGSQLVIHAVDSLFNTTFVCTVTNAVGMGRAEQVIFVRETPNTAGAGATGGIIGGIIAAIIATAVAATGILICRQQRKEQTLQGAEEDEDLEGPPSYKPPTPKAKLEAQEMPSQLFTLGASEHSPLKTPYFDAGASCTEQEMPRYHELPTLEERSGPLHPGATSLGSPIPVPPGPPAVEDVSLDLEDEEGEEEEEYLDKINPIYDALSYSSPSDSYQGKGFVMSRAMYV
inactive: [1] 0.071 | [2] 0.029 | [3] -0.003 | [4] 0.02 | [5] 0.018 | [6] -0.044 | [7] -0.028 | [8] -0.023 | [9] -0.063 | [10] 0.138 | [11] 0.021 | [12] 0.047 | [13] -0.044 | [14] -0.013 | [15] -0.056 | [16] -0.013 | [17] -0.051 | [18] 0.049 | [19] -0.024 | [20] 0.063

MRPS10 (UniProt P82664)
inactive: [1] 0.02 | [2] 0.027 | [3] 0.088 | [4] -0.022 | [5] -0.021 | [6] 0.045 | [7] 0.085 | [8] 0.003 | [9] 0.066 | [10] 0.068 | [11] -0.029 | [12] -0.076 | [13] -0.007 | [14] 0.035 | [15] -0.034 | [16] -0.071 | [17] 0.006 | [18] 0.097 | [19] 0.014 | [20] -0.055

MRPL50 (UniProt Q8N5N7)
inactive: [1] 0.026 | [2] -0.029 | [3] -0.063 | [4] 0.094 | [5] -0.005 | [6] -0.044 | [7] 0.037 | [8] -0.015 | [9] -0.043 | [10] 0.308 | [11] 0.148 | [12] -0.048 | [13] 0.066 | [14] 0.133 | [15] -0.011 | [16] 0.04 | [17] 0.063 | [18] -0.065 | [19] -0.01 | [20] 0.061

NDUFB8 (UniProt O95169)
UniProt O95169, sequence (O95169 whole entry, looked up): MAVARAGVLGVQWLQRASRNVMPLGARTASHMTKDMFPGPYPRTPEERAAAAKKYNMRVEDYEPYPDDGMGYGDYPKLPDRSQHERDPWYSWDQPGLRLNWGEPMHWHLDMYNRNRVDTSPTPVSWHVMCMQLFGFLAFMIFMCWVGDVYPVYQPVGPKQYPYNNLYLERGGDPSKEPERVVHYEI
inactive: [1] 0.008 | [2] -0.016 | [3] -0.036 | [4] 0.074 | [5] 0.041 | [6] 0.055 | [7] 0.016 | [8] 0.025 | [9] 0 | [10] 0.097 | [11] -0.064 | [12] 0.071 | [13] -0.077 | [14] -0.016 | [15] 0.002 | [16] -0.037 | [17] 0.003 | [18] -0.073 | [19] 0.016 | [20] -0.048

NSMCE2 (UniProt Q96MF7)
UniProt Q96MF7, sequence (Q96MF7 whole entry, looked up): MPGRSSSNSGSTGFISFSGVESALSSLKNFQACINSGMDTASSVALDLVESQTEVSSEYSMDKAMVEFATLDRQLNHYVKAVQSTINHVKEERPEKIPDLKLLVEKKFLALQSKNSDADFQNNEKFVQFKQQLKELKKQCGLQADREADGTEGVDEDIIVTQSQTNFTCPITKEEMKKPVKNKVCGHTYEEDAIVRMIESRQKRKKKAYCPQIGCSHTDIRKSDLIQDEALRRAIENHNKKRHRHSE
inactive: [1] 0.072 | [2] -0.032 | [3] -0.003 | [4] -0.089 | [5] 0.025 | [6] 0.079 | [7] -0.007 | [8] 0.119 | [9] 0.059 | [11] -0.019 | [12] -0.095 | [13] -0.004 | [14] 0 | [15] 0.031 | [16] -0.06 | [17] 0.076 | [18] -0.076 | [19] -0.001 | [20] 0.025
active: [10] 0.397

MSTO1 (UniProt Q9BUK6)
UniProt Q9BUK6, sequence (Q9BUK6 whole entry, looked up): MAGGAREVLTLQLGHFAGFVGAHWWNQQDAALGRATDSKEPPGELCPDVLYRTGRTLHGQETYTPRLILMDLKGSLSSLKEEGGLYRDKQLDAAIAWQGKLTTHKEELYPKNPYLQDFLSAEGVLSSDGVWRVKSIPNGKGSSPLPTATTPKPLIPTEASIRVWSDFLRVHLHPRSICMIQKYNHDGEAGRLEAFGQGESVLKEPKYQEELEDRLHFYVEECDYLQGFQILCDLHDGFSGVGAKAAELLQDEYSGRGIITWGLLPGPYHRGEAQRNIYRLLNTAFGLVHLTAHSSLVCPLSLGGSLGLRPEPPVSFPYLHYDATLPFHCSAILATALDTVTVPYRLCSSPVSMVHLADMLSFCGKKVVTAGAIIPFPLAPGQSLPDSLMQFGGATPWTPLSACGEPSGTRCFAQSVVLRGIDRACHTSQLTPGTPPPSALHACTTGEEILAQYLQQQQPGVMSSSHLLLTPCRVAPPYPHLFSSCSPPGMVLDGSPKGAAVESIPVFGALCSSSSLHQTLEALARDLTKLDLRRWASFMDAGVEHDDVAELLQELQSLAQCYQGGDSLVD
active: [18] 0.235
inactive: [1] 0.014 | [2] -0.012 | [3] 0.046 | [4] 0.044 | [5] 0.038 | [6] -0.119 | [7] 0.071 | [8] 0.119 | [9] -0.057 | [10] -0.185 | [11] 0.047 | [12] 0.025 | [13] -0.001 | [14] 0.023 | [15] -0.031 | [16] -0.045 | [17] -0.029 | [19] 0.04 | [20] 0.034

MRPS22 (UniProt P82650)
inactive: [1] 0.007 | [2] -0.05 | [3] 0.125 | [4] 0.004 | [5] -0.03 | [6] -0.068 | [7] 0.004 | [8] -0.006 | [9] 0.084 | [10] 0.103 | [11] -0.098 | [12] -0.122 | [13] -0.051 | [14] -0.006 | [15] -0.038 | [16] 0.058 | [17] 0.143 | [18] 0.169 | [19] 0.064 | [20] -0.051

NIBAN1 (UniProt Q9BZQ8)
UniProt Q9BZQ8, sequence (Q9BZQ8 whole entry, looked up): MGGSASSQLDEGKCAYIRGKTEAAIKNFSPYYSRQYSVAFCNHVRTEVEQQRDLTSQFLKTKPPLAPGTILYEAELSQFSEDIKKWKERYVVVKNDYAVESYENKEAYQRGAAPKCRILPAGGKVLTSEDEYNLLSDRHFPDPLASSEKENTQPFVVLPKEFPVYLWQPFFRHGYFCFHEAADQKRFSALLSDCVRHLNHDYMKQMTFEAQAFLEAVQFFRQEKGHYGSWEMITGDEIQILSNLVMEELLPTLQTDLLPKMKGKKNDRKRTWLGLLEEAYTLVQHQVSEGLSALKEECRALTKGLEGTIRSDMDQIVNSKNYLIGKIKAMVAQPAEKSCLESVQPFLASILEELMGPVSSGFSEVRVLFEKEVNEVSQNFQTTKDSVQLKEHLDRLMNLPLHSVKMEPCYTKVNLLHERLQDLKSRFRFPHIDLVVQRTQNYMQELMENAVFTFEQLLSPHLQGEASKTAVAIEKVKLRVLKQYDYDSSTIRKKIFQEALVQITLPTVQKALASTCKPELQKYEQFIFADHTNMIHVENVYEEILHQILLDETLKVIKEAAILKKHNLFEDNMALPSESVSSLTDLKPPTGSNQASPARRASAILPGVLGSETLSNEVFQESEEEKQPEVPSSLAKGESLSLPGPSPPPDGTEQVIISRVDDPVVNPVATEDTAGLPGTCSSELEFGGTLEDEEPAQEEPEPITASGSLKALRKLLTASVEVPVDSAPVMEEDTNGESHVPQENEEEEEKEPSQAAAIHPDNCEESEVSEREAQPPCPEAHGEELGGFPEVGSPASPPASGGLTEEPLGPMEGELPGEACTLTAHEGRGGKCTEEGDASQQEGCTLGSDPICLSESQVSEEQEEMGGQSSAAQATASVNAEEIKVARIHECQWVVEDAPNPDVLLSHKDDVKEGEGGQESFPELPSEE
active: [2] -0.428
inactive: [1] -0.16 | [3] 0.073 | [4] 0.066 | [5] -0.039 | [6] -0.085 | [7] 0.022 | [8] 0.055 | [9] 0.04 | [10] -0.208 | [11] -0.051 | [12] -0.086 | [13] -0.037 | [14] 0.004 | [15] -0.013 | [16] -0.111 | [17] 0.08 | [18] 0.013 | [19] 0.144 | [20] -0.017

NT5DC1 (UniProt Q5TFE4)
UniProt Q5TFE4, sequence (Q5TFE4 whole entry, looked up): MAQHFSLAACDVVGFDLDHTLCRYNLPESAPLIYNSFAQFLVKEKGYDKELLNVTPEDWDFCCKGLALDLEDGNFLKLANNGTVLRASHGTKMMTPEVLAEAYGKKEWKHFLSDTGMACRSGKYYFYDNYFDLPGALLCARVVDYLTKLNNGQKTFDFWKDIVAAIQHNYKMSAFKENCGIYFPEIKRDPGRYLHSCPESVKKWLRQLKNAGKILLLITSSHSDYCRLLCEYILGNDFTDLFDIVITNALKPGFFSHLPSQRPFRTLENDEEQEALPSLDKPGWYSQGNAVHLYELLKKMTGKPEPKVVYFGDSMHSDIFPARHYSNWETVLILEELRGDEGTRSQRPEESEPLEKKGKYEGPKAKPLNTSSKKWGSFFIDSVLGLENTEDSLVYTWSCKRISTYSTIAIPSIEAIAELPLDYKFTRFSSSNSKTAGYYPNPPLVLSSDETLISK
inactive: [1] 0.165 | [2] 0.051 | [3] -0.026 | [4] 0.045 | [5] 0.015 | [6] -0.054 | [7] 0.014 | [8] 0.008 | [9] -0.037 | [10] -0.063 | [11] -0.012 | [12] 0.026 | [13] -0.049 | [14] 0 | [15] 0.115 | [16] -0.004 | [17] -0.057 | [18] -0.058 | [19] -0.029 | [20] 0.037

P4HA2 (UniProt O15460)
UniProt O15460, sequence (O15460 whole entry, looked up): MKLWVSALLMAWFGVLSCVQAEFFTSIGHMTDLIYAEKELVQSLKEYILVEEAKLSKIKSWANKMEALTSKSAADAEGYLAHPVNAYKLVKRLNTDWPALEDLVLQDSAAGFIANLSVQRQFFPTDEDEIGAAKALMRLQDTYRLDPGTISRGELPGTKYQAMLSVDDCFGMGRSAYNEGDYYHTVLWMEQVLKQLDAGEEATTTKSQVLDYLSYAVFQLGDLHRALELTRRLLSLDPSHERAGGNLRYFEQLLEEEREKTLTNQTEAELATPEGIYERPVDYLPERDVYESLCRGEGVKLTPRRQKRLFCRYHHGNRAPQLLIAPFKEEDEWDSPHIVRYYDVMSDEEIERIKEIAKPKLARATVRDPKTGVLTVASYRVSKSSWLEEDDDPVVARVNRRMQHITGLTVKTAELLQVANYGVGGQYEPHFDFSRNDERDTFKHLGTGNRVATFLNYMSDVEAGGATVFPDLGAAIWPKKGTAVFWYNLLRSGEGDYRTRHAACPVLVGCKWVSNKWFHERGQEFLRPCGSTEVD
inactive: [1] 0.08 | [2] -0.012 | [3] -0.006 | [4] -0.257 | [5] -0.038 | [6] 0.138 | [7] -0.036 | [8] -0.126 | [9] 0.112 | [10] 0.118 | [11] 0.002 | [12] -0.033 | [13] 0.004 | [14] 0.098 | [15] 0.003 | [16] 0.085 | [17] 0.145 | [18] 0.016 | [19] -0.019 | [20] 0.001

NAP1L1 (UniProt P55209)
UniProt P55209, sequence (P55209 whole entry, looked up): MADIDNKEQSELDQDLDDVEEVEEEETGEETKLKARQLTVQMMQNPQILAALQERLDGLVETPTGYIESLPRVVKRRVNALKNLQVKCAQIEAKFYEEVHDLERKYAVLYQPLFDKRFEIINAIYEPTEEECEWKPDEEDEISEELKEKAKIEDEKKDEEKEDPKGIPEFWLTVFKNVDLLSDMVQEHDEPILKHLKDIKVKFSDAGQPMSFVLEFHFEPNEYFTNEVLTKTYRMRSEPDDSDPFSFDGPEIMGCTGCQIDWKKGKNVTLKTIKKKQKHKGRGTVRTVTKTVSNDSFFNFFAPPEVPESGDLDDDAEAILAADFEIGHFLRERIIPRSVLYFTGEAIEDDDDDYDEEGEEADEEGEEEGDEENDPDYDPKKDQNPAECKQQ
active: [2] -0.237
inactive: [1] -0.112 | [3] 0.005 | [4] 0.048 | [5] 0.007 | [6] -0.008 | [7] 0.013 | [8] 0.014 | [9] 0.003 | [10] -0.038 | [11] 0.042 | [12] -0.039 | [13] -0.045 | [14] -0.008 | [15] 0.053 | [16] -0.008 | [17] 0.039 | [18] -0.084 | [19] 0.048 | [20] 0.023

NEMP1 (UniProt O14524)
UniProt O14524, sequence (O14524 whole entry, looked up): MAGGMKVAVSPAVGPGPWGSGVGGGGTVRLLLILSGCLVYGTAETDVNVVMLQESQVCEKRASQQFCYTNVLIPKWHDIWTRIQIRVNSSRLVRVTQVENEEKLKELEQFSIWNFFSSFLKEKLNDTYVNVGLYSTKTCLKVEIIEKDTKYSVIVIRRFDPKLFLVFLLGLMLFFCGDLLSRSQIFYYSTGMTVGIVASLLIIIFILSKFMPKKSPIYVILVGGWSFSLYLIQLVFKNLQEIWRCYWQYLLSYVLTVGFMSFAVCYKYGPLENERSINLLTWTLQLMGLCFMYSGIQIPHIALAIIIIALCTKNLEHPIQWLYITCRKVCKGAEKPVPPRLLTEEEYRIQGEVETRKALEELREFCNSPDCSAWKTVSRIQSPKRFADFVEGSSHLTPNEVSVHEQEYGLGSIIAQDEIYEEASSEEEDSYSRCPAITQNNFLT
inactive: [1] 0.007 | [2] -0.128 | [3] -0.023 | [4] 0.015 | [5] 0.08 | [6] 0.018 | [7] -0.003 | [8] 0.048 | [9] 0.01 | [10] -0.106 | [11] -0.001 | [12] -0.012 | [13] -0.015 | [14] -0.002 | [15] -0.111 | [16] 0.021 | [17] 0.026 | [18] -0.045 | [19] -0.039 | [20] 0.053
